Data from ChEMBL document CHEMBL1157539, “Thousands of chemical starting points for antimalarial lead identification” (Nature, 2010).

What follows are compounds tested on Plasmodium falciparum (assay: GSK_TCMDC: Inhibition of Plasmodium falciparum Dd2 in whole red blood cells, using parasite LDH activity as an index of growth. Test compounds present at 2uM).
Format: functional
Work on `CCCCCCCCNCCCSCCCNCCCCCCCC.Cl` yielded an Inhibition of 47%. `CCC1(C)N=C(N)N=C(N)N1c1ccc(Cl)cc1.Cl` (stereo not given) was tested, and the Inhibition was 0%. In the case of `Cl.O=S(=O)(Nc1cc2c(cc1OCc1ccccc1)CCN(C1CCC1)CC2)c1ccc(-c2ccc(Cl)cc2)cc1`, the Inhibition is reported as 12%. Work on `Cc1cccc2nc(-c3cccc(-c4cccc(NC(=O)c5ccc(C(N)=O)cc5)c4)c3)[nH]c12` yielded an Inhibition of 34%. Compound `O=[N+]([O-])c1cc2c(cc1C=NNc1nc(=Nc3ccccc3)[nH]c(=Nc3ccccc3)[nH]1)OCO2` has an Inhibition of 46%. Compound `COC(=O)CCCOc1cc(Cc2cnc(N)nc2N)cc(OC)c1OC` has an Inhibition of 0%. `CC(C)(C)c1ccc(CNC(=O)c2cc(CNC3CCC(N)CC3)ccc2O)cc1` (stereo not given) was tested, and the Inhibition was 1%. `COc1c(C2CCN(CCCCNC(=O)c3ccc(-c4ccc(Cl)cc4)cn3)CC2)ccc2c1CCCC2` gave an Inhibition of 14%. For `Nc1nccc2ccc(-c3cccc(OCc4ccccc4)c3)cc12.O=C(O)C(F)(F)F`, the Inhibition was 81%. In the case of `COc1c(F)ccc2ncc(Cl)c(CCN3CCC(NCc4ccc5c(n4)NC(=O)CS5)CC3)c12.Cl`, the Inhibition is reported as 29%. For `Br.CCOc1ccc(CCCON2C(=N)N=C(N)NC2(C)C)cc1`, the Inhibition was 93%. `CCN(CC)CCCN(Cc1ccc(-c2ccc(C(F)(F)F)cc2)cc1)C(=O)Cn1c(SCc2cccc(F)c2F)cc(=O)c2ccccc21.O=C(O)C(O)C(O)C(=O)O` showed an Inhibition of 82%. In the case of `O=C(/C=C/c1ccc(Cl)c(Cl)c1)NCCCCCN1CCC(CCCNC(=O)Nc2ccc(C(F)(F)F)cc2)CC1`, the Inhibition is reported as 19%. With `O=C(Nc1ccc(Br)cc1)c1cc(Br)ccc1NS(=O)(=O)c1ccc(C(F)(F)F)cc1` the Inhibition was 56%. Compound `c1cncc(Oc2ccc(Nc3ccnc4cc(-c5cccc(CNCCN6CCOCC6)c5)ccc34)cc2)c1` has an Inhibition of 99%. `CC(C)COc1ccc(Cl)cc1Cc1nc(-c2nc3cccc(CN4CCN(C)CC4)c3[nH]2)cs1` was tested, and the Inhibition was 30%. Work on `Cc1ccc(C2(CN3CCC(NC(=O)c4cc[nH]n4)CC3)CCCCC2)cc1` yielded an Inhibition of 96%. In the case of `Cl.N#Cc1ccc2c(c1)CCN(CCC1CCC(NC(=O)/C=C/c3cccc4ccccc34)CC1)CC2` (stereo not given), the Inhibition is reported as 12%. With `COc1ccc(NC(=O)Nc2ccc(-c3ccc(-c4nc5cccc(C)c5[nH]4)s3)cc2)cc1` the Inhibition was 96%. For `Cc1cc2cc(-c3ccc(CN)cc3)ccc2nc1N`, the Inhibition was 8%. In the case of `O=C(c1cnn(-c2ccccc2)c1C(F)(F)F)N1CCN(c2ccnc3cc(Cl)ccc23)CC1`, the Inhibition is reported as 94%. `Nc1ncc(Cc2ccc3c(ccc4ccccc43)c2)c(N)n1` gave an Inhibition of 3%. Work on `COc1ccc2nccc([C@@H](O)CN3CCC(NCc4ccc5c(c4)oc(=S)n5C)CC3)c2c1.O=C(O)/C=C/C(=O)O` yielded an Inhibition of 68%. In the case of `Oc1ccc2[nH]c(-c3cccc(F)c3)nc2c1CN1CCC(N2CCCC2)CC1`, the Inhibition is reported as 54%. `Cc1cccc2nc(-c3cccc(-c4ccc(NC(=O)CCc5c[nH]cn5)cc4)c3)[nH]c12` showed an Inhibition of 92%. `COc1ccc(-c2cccc(NC(=O)c3ccc(Cl)cc3)c2)cc1CNC(C)C.O=C(O)C(F)(F)F` was tested, and the Inhibition was 44%. `CCOC(=O)C(C)(C)Oc1ccc(CN(Cc2ccc(CC(C)C)cc2)C(=O)Nc2ccc(F)cc2F)c(OC)c1` was tested, and the Inhibition was 96%. For `CN1CCC(NCc2ccc(-c3cccc(S(=O)(=O)NCCc4ccccn4)c3)cc2)CC1.O=C(O)C(F)(F)F`, the Inhibition was 0%. `CC(=O)Nc1nc(C(=O)Nc2cccc(-c3cccc(-c4nc5cc(F)ccc5[nH]4)c3)c2)cs1` was tested, and the Inhibition was 100%. In the case of `CN1CCN(CC(=O)Nc2cccc(-c3ccc(-c4nc5cc(C(F)(F)F)ccc5[nH]4)cc3)c2)CC1`, the Inhibition is reported as 94%. Work on `COc1ccc(-c2cccc(NC(=O)c3cccc(Cl)c3)c2)cc1CN1CCNCC1.O=C(O)C(F)(F)F` yielded an Inhibition of 52%. With `CC(=NNC(S)=NC(c1ccccc1)c1ccccc1)c1ccccn1` the Inhibition was 97%. In the case of `CCCN1CCN(Cc2ccc(C(=O)Nc3ccc(Cl)cc3)cc2)CC1.O=C(O)C(F)(F)F`, the Inhibition is reported as 14%. `CCN(CCS(C)(=O)=O)Cc1ccc(-c2ccc3ncnc(Nc4ccc(OCc5cccc(F)c5)c(Cl)c4)c3c2)o1.Cc1ccc(S(=O)(=O)O)cc1` gave an Inhibition of 63%. Compound `O=C(Nc1ccc(-c2ccc(-c3nc4ccccc4[nH]3)cc2)cc1)Nc1ccc(Cl)c(Cl)c1` has an Inhibition of 100%. With `COc1cc(COc2c(C)nc(N)nc2N)cc(OC)c1OC.Cl` the Inhibition was 0%. For `N#Cc1cccc(Nc2nccc(NCC(O)c3ccccc3C(F)(F)F)n2)c1` (stereo not given), the Inhibition was 39%. Compound `O=C(NC1CCC1)C1CCN(C(c2ccccc2)c2cc(F)cc(F)c2)CC1` (stereo not given) has an Inhibition of 72%. `CC(C)(C)NC(=O)c1ccc(Oc2ccc(OC(F)(F)F)cc2)c(NC(=O)C(C)(C)C)c1` was tested, and the Inhibition was 2%. With `O=C(Nc1ccc2c(c1)CCC2)N[C@H]1CCN(CCCCCNC(=O)C2CC2c2ccc(Cl)c(Cl)c2)C1` (stereo not given in full) the Inhibition was 0%.

These compounds were tested on HepG2 (assay: GSK_TCMDC: Percent inhibition of human HepG2 cell line. Test compounds present at 10uM.).
Format: functional
For `CCCCCCCCNCCCSCCCNCCCCCCCC.Cl`, the Inhibition was 63%. `CCC1(C)N=C(N)N=C(N)N1c1ccc(Cl)cc1.Cl` (stereo not given) showed an Inhibition of 7%. `Cl.O=S(=O)(Nc1cc2c(cc1OCc1ccccc1)CCN(C1CCC1)CC2)c1ccc(-c2ccc(Cl)cc2)cc1` showed an Inhibition of 18%. Compound `Cc1cccc2nc(-c3cccc(-c4cccc(NC(=O)c5ccc(C(N)=O)cc5)c4)c3)[nH]c12` has an Inhibition of 25%. In the case of `O=[N+]([O-])c1cc2c(cc1C=NNc1nc(=Nc3ccccc3)[nH]c(=Nc3ccccc3)[nH]1)OCO2`, the Inhibition is reported as 0%. Work on `COC(=O)CCCOc1cc(Cc2cnc(N)nc2N)cc(OC)c1OC` yielded an Inhibition of 12%. Compound `CC(C)(C)c1ccc(CNC(=O)c2cc(CNC3CCC(N)CC3)ccc2O)cc1` (stereo not given) has an Inhibition of 1%. `COc1c(C2CCN(CCCCNC(=O)c3ccc(-c4ccc(Cl)cc4)cn3)CC2)ccc2c1CCCC2` was tested, and the Inhibition was 100%. Compound `Nc1nccc2ccc(-c3cccc(OCc4ccccc4)c3)cc12.O=C(O)C(F)(F)F` has an Inhibition of 47%. With `COc1c(F)ccc2ncc(Cl)c(CCN3CCC(NCc4ccc5c(n4)NC(=O)CS5)CC3)c12.Cl` the Inhibition was 30%. For `Br.CCOc1ccc(CCCON2C(=N)N=C(N)NC2(C)C)cc1`, the Inhibition was 65%. With `CCN(CC)CCCN(Cc1ccc(-c2ccc(C(F)(F)F)cc2)cc1)C(=O)Cn1c(SCc2cccc(F)c2F)cc(=O)c2ccccc21.O=C(O)C(O)C(O)C(=O)O` the Inhibition was 45%. In the case of `O=C(/C=C/c1ccc(Cl)c(Cl)c1)NCCCCCN1CCC(CCCNC(=O)Nc2ccc(C(F)(F)F)cc2)CC1`, the Inhibition is reported as 0%. `O=C(Nc1ccc(Br)cc1)c1cc(Br)ccc1NS(=O)(=O)c1ccc(C(F)(F)F)cc1` showed an Inhibition of 53%. With `c1cncc(Oc2ccc(Nc3ccnc4cc(-c5cccc(CNCCN6CCOCC6)c5)ccc34)cc2)c1` the Inhibition was 14%. In the case of `CC(C)COc1ccc(Cl)cc1Cc1nc(-c2nc3cccc(CN4CCN(C)CC4)c3[nH]2)cs1`, the Inhibition is reported as 15%. For `Cc1ccc(C2(CN3CCC(NC(=O)c4cc[nH]n4)CC3)CCCCC2)cc1`, the Inhibition was 0%. In the case of `Cl.N#Cc1ccc2c(c1)CCN(CCC1CCC(NC(=O)/C=C/c3cccc4ccccc34)CC1)CC2` (stereo not given), the Inhibition is reported as 16%. `COc1ccc(NC(=O)Nc2ccc(-c3ccc(-c4nc5cccc(C)c5[nH]4)s3)cc2)cc1` was tested, and the Inhibition was 74%. `Cc1cc2cc(-c3ccc(CN)cc3)ccc2nc1N` showed an Inhibition of 18%. Work on `O=C(c1cnn(-c2ccccc2)c1C(F)(F)F)N1CCN(c2ccnc3cc(Cl)ccc23)CC1` yielded an Inhibition of 34%. For `Nc1ncc(Cc2ccc3c(ccc4ccccc43)c2)c(N)n1`, the Inhibition was 9%. `COc1ccc2nccc([C@@H](O)CN3CCC(NCc4ccc5c(c4)oc(=S)n5C)CC3)c2c1.O=C(O)/C=C/C(=O)O` was tested, and the Inhibition was 14%. `Oc1ccc2[nH]c(-c3cccc(F)c3)nc2c1CN1CCC(N2CCCC2)CC1` showed an Inhibition of 0%. `Cc1cccc2nc(-c3cccc(-c4ccc(NC(=O)CCc5c[nH]cn5)cc4)c3)[nH]c12` was tested, and the Inhibition was 3%. `COc1ccc(-c2cccc(NC(=O)c3ccc(Cl)cc3)c2)cc1CNC(C)C.O=C(O)C(F)(F)F` showed an Inhibition of 53%. With `CCOC(=O)C(C)(C)Oc1ccc(CN(Cc2ccc(CC(C)C)cc2)C(=O)Nc2ccc(F)cc2F)c(OC)c1` the Inhibition was 5%. For `CN1CCC(NCc2ccc(-c3cccc(S(=O)(=O)NCCc4ccccn4)c3)cc2)CC1.O=C(O)C(F)(F)F`, the Inhibition was 42%. In the case of `CC(=O)Nc1nc(C(=O)Nc2cccc(-c3cccc(-c4nc5cc(F)ccc5[nH]4)c3)c2)cs1`, the Inhibition is reported as 39%. Compound `CN1CCN(CC(=O)Nc2cccc(-c3ccc(-c4nc5cc(C(F)(F)F)ccc5[nH]4)cc3)c2)CC1` has an Inhibition of 37%. `COc1ccc(-c2cccc(NC(=O)c3cccc(Cl)c3)c2)cc1CN1CCNCC1.O=C(O)C(F)(F)F` showed an Inhibition of 29%. `CC(=NNC(S)=NC(c1ccccc1)c1ccccc1)c1ccccn1` showed an Inhibition of 45%. `CCCN1CCN(Cc2ccc(C(=O)Nc3ccc(Cl)cc3)cc2)CC1.O=C(O)C(F)(F)F` gave an Inhibition of 48%. `CCN(CCS(C)(=O)=O)Cc1ccc(-c2ccc3ncnc(Nc4ccc(OCc5cccc(F)c5)c(Cl)c4)c3c2)o1.Cc1ccc(S(=O)(=O)O)cc1` was tested, and the Inhibition was 5%. Work on `O=C(Nc1ccc(-c2ccc(-c3nc4ccccc4[nH]3)cc2)cc1)Nc1ccc(Cl)c(Cl)c1` yielded an Inhibition of 68%. Work on `COc1cc(COc2c(C)nc(N)nc2N)cc(OC)c1OC.Cl` yielded an Inhibition of 7%. `N#Cc1cccc(Nc2nccc(NCC(O)c3ccccc3C(F)(F)F)n2)c1` (stereo not given) showed an Inhibition of 36%. In the case of `O=C(NC1CCC1)C1CCN(C(c2ccccc2)c2cc(F)cc(F)c2)CC1` (stereo not given), the Inhibition is reported as 0%. With `CC(C)(C)NC(=O)c1ccc(Oc2ccc(OC(F)(F)F)cc2)c(NC(=O)C(C)(C)C)c1` the Inhibition was 0%. `O=C(Nc1ccc2c(c1)CCC2)N[C@H]1CCN(CCCCCNC(=O)C2CC2c2ccc(Cl)c(Cl)c2)C1` (stereo not given in full) showed an Inhibition of 37%.
